Screens: PubChem BioAssay, National Center for Advancing Translational Sciences (NCATS)
TDP1 cell noCPT = qHTS for Inhibitors of human tyrosyl-DNA phosphodiesterase 1 (TDP1): qHTS in cells in absence of CPT. Potency, µM (titrated, usually from 46.2 µM), usual class: inhibitors. hit rate 15% among 420,000. AID 686978, 2013. DT40 Tdp1-/- hTDP1 cells, no CPT, ATP luminescence, 48 h; note: nearly all actives have a fitted effect of over 55% in size
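DT40 Tdp1-/-;hTDP1 cells, no CPT (DMSO vehicle only), 400 cells/well; compounds pin-transferred; ≥48 hr, 37 °C; CellTiter-Glo 30 min RT dark, luminescence read.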
HT1080-NT tox = qHTS for induction of synthetic lethality in tumor cells producing 2HG: qHTS for the HT-1080-NT fibrosarcoma cell line. hit rate 1.6% among 360,000. HT-1080-NT fibrosarcoma viability, CellTiter-Glo ATP luminescence, 48 h. Potency, µM (series often up to 46.1 µM), hits mostly cytotoxic;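 note: NT is the 2HG producing partner of a matched IDH1 knockdown line; nearly all actives have a fitted effect of over 55% in size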
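HT-1080-NT; 750 cells/well; 5% FBS RPMI; 48 h compound, 37 degrees C; CellTiter-Glo luminescence; curve fitting and curve-class assignment.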
HT1080 IDH1KD tx = qHTS for induction of synthetic lethality in tumor cells producing 2HG: qHTS for the HT-1080-IDH1KD cell line; HT-1080 IDH1 knockdown viability, ATP luminescence, 48 h; hit rate 2% among 360,000; Potency, µM (highest dose often 46.1 µM), actives largely listed as cytotoxic; AID 686971, 2013
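Viability of IDH1-knockdown HT-1080 fibrosarcoma cells was assessed by CellTiter-Glo after 48 h at 37 °C with titrated compound; concentration-effect curves were classified by fit quality and response size.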
TDP1 cell CPT = qHTS for Inhibitors of human tyrosyl-DNA phosphodiesterase 1 (TDP1): qHTS in cells in presence of CPT; chicken DT40 Tdp1-/-;hTDP1 cells + 20 nM CPT, ATP luminescence, 48 h; Potency, µM (titrated, usually from 46.2 µM), most hits filed as inhibitors; hit rate 12% among 420,000; note: nearly all actives have a fitted effect of over 55% in size
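Chicken DT40 Tdp1-/- cells complemented with human TDP1, 400 cells/well, exposed to compounds plus 20 nM camptothecin for at least 48 h at 37 C; viability read as ATP content by CellTiter-Glo luminescence.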
ELG1 repair inh = qHTS screen for small molecules that inhibit ELG1-dependent DNA repair in human embryonic kidney (HEK293T) cells expressing luciferase-tagged ELG1. Potency, µM (top dose mostly 46.1 µM), most hits filed as inhibitors. hit rate 2.3% among 330,000. AID 504467, 2011. HEK293T ELG1-luciferase reporter, luminescence, 16 h; DNA damage induced by 5-fluorouridine; note: nearly all actives have a fitted effect of over 55% in size
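Reporter activity after DNA damage by 5-fluorouridine is monitored. Compound-treated cells incubate 16 hr at 37 °C, then ONE-Glo is added for 30 min before luminescence reading.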
IL1B secr inh = qHTS for Inhibitors of Inflammasome Signaling: IL-1-beta AlphaLISA Primary Screen; THP-1 LPS/ATP IL-1B secretion, AlphaLISA, 16 h; stronger effect = lower value; activity change, % at 57.5 µM; hit rate 4.7% among 360,000; AID 743279, 2014; in the data active = activity change below about -50%; inconclusive = mostly about -30% to -49%
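Secreted IL-1B measured by AlphaLISA bead assay after 16 h compound exposure of THP-1 cells; compounds (final up to 57.5 uM) added 1 h before LPS (250 ng/mL) and ATP (1.25 mM) stimulation; lower signal means less secretion.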
Hits are given with their value; – = inactive; ? = inconclusive; · = no result given; [ ] = remark or other dose. Only some compounds are listed: those with a hit (about 19% of all), similar ones and a draw of the others. Unless noted, calls come from the whole dose curve; as a rule, active = well fitted curve in the direction sought with a large enough effect; inconclusive = small, poorly fitted or top-dose-only effect, or another doubt; inactive = no such curve, though single readings can be large; an effect the other way counts as inactive or inconclusive.

SMILES | TDP1 cell noCPT | HT1080-NT tox | HT1080 IDH1KD tx | TDP1 cell CPT | ELG1 repair inh | IL1B secr inh
CCOC(=O)C1(C)CCN1C(=O)c1ccc(C(F)(F)F)cc1 (stereo unspecified) | – | – | – | – | · | –
N#CC(C#N)c1ccnc2ccccc12 | – | – | – | ? | · | ?
c1ccc2c(CSCCc3ccncc3)cccc2c1 | 20.6µM | – | – | 23.1µM | – | –
CN(C)c1cccc(C(=O)Nc2nc3ccc(S(=O)(=O)N4CCCC4)cc3s2)c1 | 8.2µM | · | · | 6.5µM | · | ·
O=S(=O)(c1ccc2c(c1)OCCO2)N1CCN(c2nc(-c3ccccc3)nc3ccccc23)CC1 | ? | – | – | ? | · | ·
COc1ccccc1C=NNC(=O)NN=Cc1ccccc1OC | ? | – | – | – | · | –
Nc1ccc(Nc2ccccc2N)cc1 | 10µM | ? | ? | 5.2µM | – | –
O=c1c2ccccc2nc(N/N=C/c2c(O)ccc3ccccc23)n1O | 5.17µM | ? | ? | 3.66µM | ? | –
FC(F)(F)c1ccc(Oc2ccc(Cl)cc2Br)nc1 | – | – | – | ? | – | –
CCn1c(=O)c(C(=O)CN2CCc3ccccc32)c(N)n(Cc2ccccc2)c1=O | ? | – | ? | ? | ? | –
COc1ccc(NC(=O)CCS(=O)(=O)c2nc(-c3ccc4c(c3)OCO4)cc(C(F)(F)F)n2)cc1 | 7.3µM | · | · | 6.5µM | · | ·
Cn1[nH]c(-c2ccccc2)c(/C=N/O)c1=O | 16µM | – | – | ? | – | –
COCCNC(=O)C1(C)CCCN(C(=O)c2ccccc2OC(F)(F)F)C1 (stereo unspecified) | – | – | – | – | · | –
CCn1ncc2c(OCc3ccc(C#N)cc3)cc(C)nc21 | ? | – | – | ? | 26µM | –
Cc1ccc(-c2nc3ccc(C)cn3c2Cc2ccccc2C(F)(F)F)cc1 | ? | ? | ? | 29µM | · | –
CCOc1ccc(S(=O)(=O)NC(C)C(=O)NCc2cccnc2)cc1 (stereo unspecified) | – | – | – | – | – | –
COc1cc(CCC(N)c2cccc(O)c2)cc(OC)c1OC (stereo unspecified) | – | – | – | – | · | –
CCCc1c(C(=O)N/N=C(\C)c2cc(C)sc2C)nnn1-c1nonc1N | 18µM | – | – | ? | · | –
COC(=O)[C@@H](N)Cc1ccc(O)c(O)c1 | ? | – | – | 27µM | – | –
CCSc1nnc2c(n1)OC(c1ccc(C(=O)O)cc1)N(C(C)=O)c1ccccc1-2 (stereo unspecified) | – | – | – | – | – | –
O=C(/C=C/c1ccc(Cl)cc1Cl)N1CCN(c2ccc([N+](=O)[O-])c(N3CCOCC3)c2)CC1 | 23.1µM | – | – | ? | – | –
COc1ccc(/C=C/C(=O)c2ccc[nH]2)c(OC)c1OC | ? | – | – | – | ? | –
O=c1[nH]c(N2CCN(c3ccccc3)CC2)nc2c1CCCC2 | 23µM | – | – | ? | ? | –
COc1ccc(Cn2c(CCC(=O)Nc3ccccc3)nc3cccnc32)cc1 | – | – | ? | – | – | –
O=C(Nc1cccc(C(F)(F)F)c1)C1Cc2c(-c3ccc(Cl)cc3)ccnc2O1 (stereo unspecified) | ? | ? | ? | ? | · | –
SMILES | TDP1 cell noCPT | HT1080-NT tox | HT1080 IDH1KD tx | TDP1 cell CPT | ELG1 repair inh | IL1B secr inh
CCOc1ccc2nc(NC(=O)C3CCN(C(=O)c4ccco4)CC3)sc2c1 | ? | – | – | ? | ? | ?
CCOc1cc(/C=C(/C#N)c2nc3ccccc3[nH]2)ccc1Oc1ccc([N+](=O)[O-])cn1 | ? | – | – | 13µM | – | ?
COc1ccc(CCC(=O)NCc2ccccc2Cl)cc1OC | – | – | – | – | – | –
C=CC[C@H](CC(=O)N(CCO)Cc1ccccc1)C(=O)N[C@@H](C)COC(=O)[C@@H](CC=C)Cc1ccc(F)cc1 | ? | – | – | 16µM | – | –
Cc1cc2c(cc1C)N(C(=O)CCl)CCN2C(=O)CCl | 0.58µM | ? | ? | 0.46µM | · | -100
Cc1ccc(N(Cc2ccccc2)C(=O)c2cccc(S(=O)(=O)N3CC(C)OC(C)C3)c2)cc1 (stereo unspecified) | 16µM | – | – | 21µM | – | –
Cc1cc(C)cc(N2C(=O)CC(Sc3ccccc3C(=O)O)C2=O)c1 (stereo unspecified) | 18µM | – | – | 4.1µM | – | –
Nc1nc2c(c(=O)[nH]1)N=C(CNc1ccc(C(=O)NC(CCC(=O)O)C(=O)O)cc1)CN2 (stereo unspecified) | – | · | · | – | · | ·
CCC(CO)[n+]1c(C)cc(/C=C2\Sc3ccccc3N2Cc2ccccc2)cc1C (stereo unspecified) | 2.3µM | 3.3µM | 3.3µM | 2.3µM | ? | -104
O=C(Nc1ccccc1)c1cc(-n2cnnc2)ccc1Cl | – | – | – | – | – | –
CCN(CC)S(=O)(=O)c1ccc(Cc2ncc(C(F)(F)F)cc2Cl)s1 | 21µM | – | – | ? | ? | -58
Cc1cnc(C)c(-c2cc(F)cc3c2OC(CNC(=O)c2cc(Cl)ccc2F)C3)n1 (stereo unspecified) | – | · | · | – | · | ·
Cc1ccccc1N1CCN(C(=O)c2cc(-c3ccccc3)nc3c2cnn3C(C)C)CC1 | – | – | – | – | · | –
CCc1ccc(NC(=O)CSC2=Nc3ccccc3C3=NC(CC(=O)NCc4cccs4)C(=O)N23)cc1 (stereo unspecified) | 4.61µM | · | · | 7.31µM | · | ·
O=C(CSc1nnc(C2CCCCC2)n1Cc1ccccc1)NCc1ccco1 | 16µM | – | – | 16µM | – | –
COc1ccc(CN2CCCC(CO)(Cc3ccc(F)cc3F)C2)cc1 (stereo unspecified) | ? | ? | ? | ? | – | -84
COc1cccc(NC(=O)c2ccc3nc(Cc4ccccc4)oc3c2)c1 | 16µM | · | · | 16µM | · | ·
NS(=O)(=O)c1ccc(CNC(=O)c2ccc(Cl)c([N+](=O)[O-])c2)cc1 | ? | – | – | ? | – | ?
CCCCC(=O)Nc1cccc(-c2csc(-c3ccccc3)n2)c1 | ? | – | ? | ? | – | -79
